# The sample as a whole holds a higher share of hits than the screen did.
# RT RNaseH block – HIV-1 RT RNase H inhibitors, primary screen, biochemical, fluorescence. Gag-Pol polyprotein (Human immunodeficiency virus type 1 group M subtype B (isolate …. RT-RNase H RNA/DNA duplex cleavage. inhibition, % at 10 µM. actives 1.9% (n = 65,000); in the data active = inhibition above about 50%
# RmlCD inh mix – RmlC and RmlD coupled enzyme inhibitors, primary screen, biochemical, 384-well, compound mixtures, retest; RmlC/RmlD coupled enzyme inhibition, 384-well mixture HTS; inhibition, % at 5.5 µM; actives 0.39% (n = 110,000); AID 1532, 2009; in the data active = inhibition above about 30%, passing the limit was not always enough
# * hit, by the source's call; ? = inconclusive; . = not tested or not shown.
SMILES,RT RNaseH block,RmlCD inh mix
CCOC(=O)c1c(NC(=O)CSc2nc3ccccc3o2)sc(C)c1C,.,8.5
Clc1ccc(Cl)c(-c2nn3c(Cn4cnc5ccccc54)nnc3s2)c1,-30.1,9.1
O=C1C(Cl)=C(N2CCOCC2)C(=O)N1c1cccc(Cl)c1,93.0*,8.1
CC1(C)C2CC[C@]3(C)C(CC=C4[C@@H]5C[C@@](C)(CO)[C@@H](O)C[C@]56C[C@@H](OC6=O)[C@]43C)[C@@]2(C)CC[C@@H]1O (stereo partly drawn),.,-10.5
O=C(Nc1ccc(N2CCCC2)cc1)c1cccc(F)c1,58.9*,7.4
CCCCCC(=O)Nc1cccc(C2=NOC3(C2)C[C@@H](C(N)=O)N(C(=O)C2(C)CC2)C3)c1 (stereo partly drawn),.,-8.3
C=CCn1c(=N)c(C(=O)NCCCOC)cc2c(=O)n3cccc(C)c3nc21,-25.1,50.1*
Cc1cc(S(=O)(=O)N2CCN(c3ccc(F)cc3)CC2)c(C)s1,-0.4,4.7
CC(=O)Oc1oc(-c2ccccc2)nc1C=Nc1ccccc1,.,19.7
COCCCn1c(=N)c(C(=O)NCC2CCCO2)cc2c(=O)n3ccccc3nc21 (stereo not drawn),-0.1,69.4*
COc1ccc(S(=O)(=O)N(CC(=O)NCc2ccco2)C2CCCCC2)cc1OC,5.1,-17.8
COCCCn1cnc2c(c1=O)c1nc3ccccc3nc1n2-c1ccccc1,-3.1,12.0
O=C(O)C[C@H]1c2cc(C(F)(F)F)ccc2S(=O)(=O)N1C1CCCCC1,.,-2.4
N#Cc1c2c(c(=S)n(-c3ccccc3)c1N)CCCC2,70.1*,.
O=C(c1ccc(F)cc1)N1CCN(c2cc(=O)[nH]nc2-c2ccccc2)CC1,.,12.4
Cc1ccc(-c2nnn(CC(=O)N(c3ccccc3)C(C(=O)NC3CCCC3)c3ccco3)n2)o1 (stereo not drawn),60.4*,-8.2
Cc1oc(C(=O)O)cc1CSCc1cc(C(=O)O)c(C)o1,51.0*,-10.2
O=C(COC(=O)C1COc2ccccc2O1)NC(=O)Nc1ccc2c(c1)OCCO2 (stereo not drawn),51.0*,-1.6
COC(=O)/C(C#N)=C1/SC=C(C)N1c1ccccc1,-8.4,0.6
Cc1ccc(Cn2ccc(=O)c(OCc3c(Cl)cccc3Cl)c2C)cc1,.,29.0
COc1ccc(C2C=C(c3cccs3)Nc3nc(CCCO)nn32)cc1 (stereo not drawn),-0.2,44.0*
O=C(NC1CCN(C(=S)NCc2ccco2)CC1)NC12CC3CC(CC(C3)C1)C2,.,4.9
COc1ccc(-c2nc(CSCC(=O)NCCC3=CCCCC3)c(C)o2)cc1OC,.,-15.8
O=C(NCc1ccccn1)c1coc(=O)c(Br)c1,5.2,33.8*
O=C(NCCN1CCCCC1)c1ccc2c(c1)OCCO2,-2.5,6.1
SMILES,RT RNaseH block,RmlCD inh mix
CCOc1ccccc1NC(=O)c1c(NC(=O)CNCc2ccco2)sc2c1CCC2,72.1*,.
Cc1cccc(NC(=O)c2ccccc2[N+](=O)[O-])n1,.,-0.6
N#C/C(=C\c1cccc(Cl)c1)c1n[nH]c(Cn2cncn2)n1,.,15.5
COc1ccc(-c2cc(C(F)(F)F)n3nc(C(=O)Nc4cc(C)on4)cc3n2)cc1OC,-14.2,.
CC1(C)Cc2c(C#N)c(N)sc(=S)c2CS1,62.3*,?
CC1(C)C(=O)Nc2ccccc2N1C(=O)COC(=O)c1ccc(Cl)c(S(=O)(=O)NCc2ccccc2)c1,.,-10.7
COc1cccc2cc(C(C)=O)c(=O)oc12,-3.0,6.7
CCOC(=O)c1cnn(-c2nc(C)nc3sc4c(c23)CCC4)c1N,-6.9,.
O=C(Nc1ccc(N2CCCCC2)cc1)c1ccccc1,11.8,-8.8
CN(CC(=O)Nc1ccccc1Br)Cc1nc2ccccc2c(=O)[nH]1,.,1.0
Cc1ccc(C(C)C)c(OCCNc2nc3c(c(=O)n(C)c(=O)n3C)n2C)c1,-6.4,.
N#CC1=C2SCN(Cc3ccccc3)CN2C(=O)CC1c1ccccc1F (stereo not drawn),61.3*,-3.5
Cc1cc(C)n(-c2nc3c(c(=O)[nH]c(=O)n3C)n2CC(O)COc2ccccc2C)n1 (stereo not drawn),-6.5,-11.8
CC(C)Oc1ccc(C2CC(=O)NC3=C2C(=O)CCC3)cc1 (stereo not drawn),-8.2,-8.7
O=C1OCC(CO)(CO)N=C1NNc1ccc(Cl)c(Cl)c1,.,-9.3
O=C(NCCN1CCOCC1)c1cc2c(=O)n3ccccc3nc2n1Cc1ccccc1,-4.0,86.4*
COC(=O)C1=C(C(=O)OC)[C@@H]2Nc3ccccc3[C@@]23C[C@@H](C(=O)OC)N(C(=O)c2ccco2)C3=N1,.,12.9
CCOC(=O)c1c(C)oc2c1c1c(c3ccccc32)OCN(Cc2cccnc2)C1,17.2,4.0
CC(=O)OC1c2ccccc2C(=O)N1Cc1ccccc1 (stereo not drawn),.,3.3
O=C(CC(c1ccco1)C1CCCCC1=O)c1ccccc1 (stereo not drawn),.,36.2
CN(C(=O)c1cccnc1)c1nnc(-c2cccnc2)s1,65.8*,3.0
CCOC(=O)CSc1nc2ccccc2n1CC(=O)N(C(C)C)C(C)C,-75.9,3.3
CCCCc1ccc(NS(=O)(=O)c2cccs2)cc1,.,8.3
O=C(NCCc1ccc(Cl)cc1)C1CCC(=O)N1Cc1ccc(F)cc1 (stereo not drawn),.,10.2
CCOC(=O)c1c(C)oc2c1c(C(c1cccnc1)N1CCN(C)CC1)c(O)c1ccccc12 (stereo not drawn),60.0*,.
COc1ccc(N2CCN(Cc3nc4c(c(=O)n(C)c(=O)n4C)n3Cc3ccccc3C)CC2)cc1,-0.2,.
O=C1N[C@H](C(=O)O)CS1,.,-52.2
CC(C)(C)OC(=O)N1CCN(C(=O)OCC2c3ccccc3-c3ccccc32)CC1C(=O)O (stereo not drawn),.,-9.2
O=C(CCc1ccccc1)Nc1nc2ccc(S(=O)(=O)N3CCOCC3)cc2s1,63.8*,8.0

# Screens deposited in PubChem by several laboratories.
